Measurements as given in PubChem BioAssay (NCI).
About 79,000 compounds went through this panel and 15% of them were active in at least one assay; those are over-represented in the sample as a whole. A number with no mark means an inactive call. Active and inactive are the calls of the source. No stated cut-off is given here; in the data, active means growth inhibition above about 70%; inactive means the rest.

Experiment: NCI Yeast Anticancer Drug Screen. Data for the wt2 strain (AID 169);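 further: 0% = growth of vehicle-treated yeast cultures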
Conditions: S. cerevisiae wt2 strain growth inhibition; at 33.0 µM; active compounds read high
Method in brief: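 Values express reduction in yeast growth under compound treatment, referenced to vehicle-treated cells.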

Structure (SMILES)	growth inhibition
O=P(NC1CCCCC1)(OCc1ccccc1)OCc1ccccc1	4%
COc1oc(C(=O)NC2CCCCC2)c(-c2ccc(Cl)cc2)c1S(=O)(=O)c1ccccc1	91% (active)
C[Si](C)(C)/C=C/CCNC(C#N)c1ccccc1 (stereo not given)	36%
CCOc1ccc(NC(=O)C2=C(C)NC(C)=C(C(=O)Nc3ccc(OCC)cc3)C2c2cccc([N+](=O)[O-])c2)cc1	22%
CN(C)CCOC1(Cc2ccc(F)cc2)CCC(C(C)(C)C)CC1 (stereo not given)	16%
CC1(C)CC(=O)C(/C=N/c2nc(-c3ccccc3)cs2)=C(O)C1	36%
CC(=O)Nc1ccc2c(c1)Cc1cc(N=C3C=CC(=O)O3)ccc1-2	99% (active)
O=C1C=C(Cl)C(=O)C(c2ccc(Cl)cc2)=C1	94% (active)
CNCCCNc1c2ccccc2nc2cccc([N+](=O)[O-])c12	97% (active)
CCCCCCCCCCCC(O)S(=O)(=O)O (stereo not given)	-11%
CC(C)OC(=O)c1ccc(CCc2cc(O)c(Br)cc2O)cc1	98% (active)
CCc1cc(O)c(Cl)c(C)c1Cl	20%
C(=Nc1ccc(-c2cc(-c3ccccc3)nc3ccc4ccccc4c23)cc1)c1ccccc1	62%
CSc1nc(C)c(CCOC(C)=O)c(N=P(c2ccccc2)(c2ccccc2)c2ccccc2)n1	-1%
CS(=O)(=O)SCc1ccc([N+](=O)[O-])cc1	99% (active)
COC1=C(OC)C(=O)C(Sc2ccc3ccccc3c2)=CC1=O	96% (active)
COc1nc2c(c(=O)n1C)N=C(c1ccccc1)[C@H](C(CC(=O)c1ccccc1)c1ccccc1)C(c1ccccc1)N2 (stereo not given in full)	22%
Nc1cc(N)c(N=Nc2cccc3c(S(=O)(=O)O)cccc23)cc1N=Nc1cc([N+](=O)[O-])ccc1O	6%

Structure (SMILES)	growth inhibition
Nc1ccc(F)cc1S	95% (active)
Brc1ccccc1-c1ncc(-c2ccccc2)o1	21%
COc1cc(C2SCC(=O)N2c2ccc(-c3ccc(-n4c(-c5ccccc5)nc5ccccc5c4=O)cc3)cc2)ccc1O (stereo not given)	-2%
Nc1ncnc2c1ncn2C1OC(CO)CC1O (stereo not given)	66%
COc1cc(CSc2ccc(O)cc2)cc(O)c1O	-1%
CCOC(=O)C1N=[N+](c2ccccc2)C(=O)/C1=C\n1c(=S)[nH]c2ccc([N+](=O)[O-])cc21 (stereo not given)	1%
CNC(=O)OCc1c(COC(=O)NC)c2n(c1C)-c1ccc(OC)cc1CCC2	66%
O=C(NNc1ccccc1)c1ccc(Cl)c(Cl)c1	15%
Cc1ccc(CC2(OCCN(C)C)CCC(C(C)(C)C)CC2)cc1 (stereo not given)	36%
C[C@]12CC[C@H](O)CC1=CC[C@@H]1C2CC[C@]2(C)C(=O)NC(=O)CC12 (stereo not given in full)	94% (active)
CCCC/C=C/C(C)(C(=O)OCC)C(=O)OCC	-4%
CCc1c(Cl)c(C)cc(O)c1Cl	-9%
CCCC(=O)Oc1ccc(/C=N/NC(N)=S)nc1	6%
CCc1nc2ccc(NCCN(C)C)c3c(=O)c4ccccc4n1c23	-31%
COc1c(O)c(C=O)c(Br)c(C=O)c1O	30%
Cc1ccc(Cl)cc1NC(=O)OCCN(C)C(=O)Nc1cc(Cl)ccc1C	-8%
Cc1nc2ccccc2nc1NNc1ccccc1	23%
